# Screens: PubChem, NMMLSC
# Most compounds without a hit are left out; they make up all but 0.93% or so of the library.
# RPL19A TOR yeast: modulators of TOR pathway RPL19A-GFP in S. cerevisiae | percent response vs DMSO, % at 10 µM | S. cerevisiae RPL19A-GFP strain, flow cytometry, 3 h; active compounds read low | hit rate 0.3% among 330,000;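 active means percent response vs DMSO below 50%; inconclusive means fewer than 70 events counted for the yeast strain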;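 further: median channel GFP fluorescence of the barcoded RPL19A-GFP strain; ratio of sample median GFP to plate DMSO average so 100% = DMSO; lower means less RPL19A-GFP as with rapamycin TOR inhibition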
# CIT2 TOR yeast: alters CIT2-GFP fluorescence in TOR pathway yeast screen; S. cerevisiae CIT2-GFP strain, flow cytometry, 3 h; 100 means same as DMSO wells; hit rate 0.065% among 320,000; AID 2029; GFP response vs DMSO, % at 10 µM;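 active means GFP response relative to DMSO above a set limit, near the screen mean plus 3 SD, cut at about 150% in these data; inconclusive means Fewer than 70 cells measured for a yeast strain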;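 further: ratio of well median GFP fluorescence to mean of DMSO wells on the plate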
# LAP4 TOR yeast: modulators of TOR pathway LAP4-GFP in S. cerevisiae | hit rate 0.34% among 320,000 | AID 2023 | S. cerevisiae LAP4-GFP multiplex, flow cytometry GFP, 3 h; median GFP as percent of DMSO wells | GFP response vs DMSO, % at 10 µM;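 active means GFP response vs DMSO above a set limit, about the screen mean plus 3 SD, cut at about 150% in these data; inconclusive means under 70 cell events counted for the yeast strain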
# MEP2 TOR yeast: yeast TOR pathway MEP2-GFP modulation | AID 2016 | S. cerevisiae MEP2-GFP strain, flow cytometry GFP, 3 h; 100% = DMSO control level | hit rate 0.51% among 330,000 | GFP response vs DMSO, % at 10 µM;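 active means GFP response versus DMSO above a set limit, roughly screen mean plus 3 SD, cut at about 180% in these data; inconclusive means fewer than 70 cells counted for a yeast strain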;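 further: median GFP fluorescence of the barcode-gated MEP2-GFP cells per well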
# AGP1 TOR yeast: alters AGP1-GFP fluorescence in TOR pathway yeast screen | AID 2066 | hit rate 0.02% among 320,000 | GFP response vs DMSO, % at 10 µM | S. cerevisiae AGP1-GFP multiplex flow cytometry, 3 h; GFP as percent of DMSO wells;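 active means GFP response relative to DMSO above a set limit, near screen average plus 3 SD, cut at about 150% in these data; inconclusive means fewer than 70 cells counted for the yeast strain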;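 further: median GFP channel fluorescence of the gated AGP1 strain per well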
# * hit, by the source's call; ? = inconclusive; / = no result shown; ! = a repeat was not active; [ ] = remark or other dose.
SMILES,RPL19A TOR yeast,CIT2 TOR yeast,LAP4 TOR yeast,MEP2 TOR yeast,AGP1 TOR yeast
O=C(CSc1ccsc1[N+](=O)[O-])NC1CCCC1,72.4,?,75.7,203.8*[may fluoresce violet],?
COc1cccc(CN(C)C(=O)COc2ccc(C(=O)c3ccc(Cl)cc3)cc2)c1OC,99.2,89.9,104.0,96.7,94.8
O=C(CN1CCCC1)Nc1cc(C(F)(F)F)cc(C(F)(F)F)c1,90.0,98.3,151.5*,124.8,130.9
COc1ccc(-c2cc(C(F)(F)F)n3ncc(C(=O)N(C)Cc4ccccc4)c3n2)cc1,91.3,91.7,100.3,94.3,91.2
Cc1c(NC(=O)CN2CCN(C(c3ccccc3)c3ccccc3)CC2)c(=O)n(-c2ccccc2)n1C,27.1*[may fluoresce violet],?,93.8,487.4*[may fluoresce violet],?
Cc1cc(C)c2c(N)c3ccccc3nc2n1,14.9*[may fluoresce violet],?,99.4,134.5,22.4
CN(CC(O)CN1CCOCC1)S(=O)(=O)O (stereo not given),96.4,85.1,102.8,95.1,99.6
C/C(CC(=O)Nc1cc(C)ccn1)=N\NC(=O)c1cccc(F)c1,70.0,91.1,93.5,183.1*,14.5
Cc1ccc(C(=O)NCCc2sc(C)nc2C)cc1,31.1*[may fluoresce violet],?,83.5,222.2*[may fluoresce violet],?
Cc1ccc(S(=O)(=O)/N=C(/Nc2ccc(F)cc2F)c2ccc(F)cc2)cc1,99.4,100.0,93.9,110.0,89.6
CCc1c(C)c2cc(Cl)c(O)c(CN(C)C)c2oc1=O,50.6,101.5,113.8,193.3*,31.3
Cc1nc(SCC(=O)N2CCc3ccccc32)n[nH]1,40.4*[may fluoresce violet],?,93.0,365.5*[may fluoresce violet],?
Cc1ccc(S(=O)(=O)/N=C(/c2ccccc2)N2CCOCC2)cc1,95.5,95.5,103.6,100.9,105.1
COc1ccc(NC(=S)N2CCC(c3ccccc3)C2)cc1 (stereo not given),104.3,120.7,132.2,248.8*,117.3
O=C(NC(Cc1ccccc1)C(=O)O)/C(=C/c1ccc(Cl)cc1)NC(=O)c1ccccc1 (stereo not given),108.1,101.3,92.2,101.0,101.3
Cc1cc(C)c(O)c(-c2n[nH]c3c2C(c2cccc(O)c2)N(Cc2ccco2)C3=O)c1 (stereo not given),115.0,106.8,103.3,110.6,102.1
Cc1cc(C)n(CCC(=O)N2CCN(S(=O)(=O)c3ccccc3)CC2)n1,103.8,102.1,98.3,104.2,102.8
COc1ccc(-c2nn(-c3ccccc3)cc2CO)cc1,103.0,106.1,106.8,105.0,99.3
O=C(CSc1nc2ccccc2o1)Nc1nc2ccc(Br)cc2s1,60.6,?,89.8,214.3*[may fluoresce violet],22.0
CCOC(=O)C1(Cc2cccc(F)c2)CCN(Cc2cnn(CC)c2C)CC1,92.3,/,93.4,98.9,97.2
O=C(NCC(c1cccnc1)N1CCOCC1)Nc1ccccc1 (stereo not given),22.6*[may fluoresce violet],?,78.3,189.4*[may fluoresce violet],?
CCN1CCc2[nH]c3ccccc3c2C1,101.7,97.4,90.2,104.7,90.1
Cc1c(NC(=O)CN2CCN(c3ccccc3)CC2)c(=O)n(-c2ccccc2)n1C,90.2,103.2,103.1,94.0,/
O=C(OCCCOC(=O)c1ccc(Br)o1)c1ccc(Br)o1,100.9,78.5,158.2*,107.3,107.6
COc1ccc(CNC(=O)C/C(C)=N/NC(=O)COc2cccc(C)c2)cc1,91.9,94.2,91.3,95.0,97.2
SMILES,RPL19A TOR yeast,CIT2 TOR yeast,LAP4 TOR yeast,MEP2 TOR yeast,AGP1 TOR yeast
Cc1ccc(-c2nn(-c3ccccc3)cc2CO)cc1,71.3,?,87.7,220.7*[may fluoresce violet],15.4
C=CCN1C(=O)C2C(C(=O)NC)C3(C)C=CC2(O3)C1C(=O)NCc1ccc(OC)cc1 (stereo not given),56.0,?,101.0,519.2*[may fluoresce violet],?
Cc1cc(C)nc(/N=C(\NC(=O)C(C)(C)C)Nc2ccc(F)cc2)n1,48.2*[may fluoresce violet],?,67.2,469.6*[may fluoresce violet],?
CC(=O)c1cccc(NC(=O)CCCCCn2nnc3ccccc3c2=O)c1,104.5,101.7,89.9,101.0,101.1
Cc1ccc(CNc2nc(N)c([N+](=O)[O-])c(Nc3cccc(F)c3)n2)cc1,100.5,105.4,105.9,103.1,104.1
Cc1ccc(-n2ncc(C#N)c2/N=C/N(C)C)cc1,91.8,117.3,157.5*,267.5*,101.7
CN(C(=O)Cn1cnc([N+](=O)[O-])n1)C1CCCCC1,?,?,87.0,211.7*[may fluoresce red and violet],?
Nc1nc(NC2CCCCC2)nc(NCCO)c1[N+](=O)[O-],99.8,98.4,/,104.5,103.7
OC(CN1CCOCC1)CN1CCOCC1,63.8,?,73.0,225.7*[may fluoresce violet],?
COc1cc2cc(C(N)=O)c(N)nc2cc1OC,44.0*[may fluoresce violet],?,97.4,215.6*[may fluoresce violet],?
O=C(c1cc(N2CCOCC2)c(F)cc1[N+](=O)[O-])N1CCOCC1,105.3,103.8,110.0,117.2,107.0
Cc1ccc([N+](=O)[O-])cc1N=C1C(=O)Nc2ccccc21,55.3,?,68.5,616.5*[may fluoresce violet],?
O=C(Nc1ccccc1C(=O)O)c1ccc(CN2C(=O)c3ccccc3C2=O)cc1,98.8,102.5,93.5,98.5,97.2
CC1CCN(C(=O)Cn2cc(S(=O)(=O)CC(=O)N3CCOCC3)c3ccccc32)CC1,104.5,106.8,97.5,101.0,103.7
CN(C)C(=O)C1C2NC(=S)N(c3cccc(Cl)c3)C1(C)Oc1ccc(Cl)cc12 (stereo not given),116.3,104.4,102.4,104.9,104.4
Cc1ccc(S(=O)(=O)O/N=C2\CCCc3ccccc32)cc1,101.2,111.2,102.2,102.1,105.1
O=C(Nc1nnc(SCC(=O)N2CCOCC2)s1)C1CC(=O)N(c2ccccc2)C1 (stereo not given),97.5,91.8,97.0,104.2,101.5
CCc1cc(=O)oc2c(CNCc3ccccc3F)c(O)c(Cl)cc12,66.2,?,87.7,228.6*[may fluoresce violet],?
COc1ccc(N(CC(=O)N2CCC(C(N)=O)CC2)S(=O)(=O)c2ccccc2)cc1,42.0*[may fluoresce violet],?,74.1,374.5*[may fluoresce violet],?
CCOC(=O)C1CCN(C(=O)c2ccc(OCC(=O)Nc3ccc(OCC)cc3)c(OC)c2)CC1,96.9,91.4,86.6,91.9,104.5
COc1ccc(CN(C)C(=O)C23CC4CC(CC(C4)C2)C3)c(OC)c1,47.1*[may fluoresce violet],?,?,?,?
Cc1c(NC(=O)Nc2ccc3c(c2)OCO3)c(=O)n(-c2ccccc2)n1C,93.0,111.9,260.1*,224.5*,160.7*
CC(C)[C@H](NC(=O)c1ccco1)C(=O)N(C)Cc1c(F)cccc1Cl,106.6,101.7,103.5,112.9,107.1
CCN(CC)Cc1c(O)ccc2c(C)c(CC(=O)OC)c(=O)oc12,61.0,86.8,91.2,205.1*,28.8
Cc1cc(CNC(=S)Nc2ccc(Br)cc2Cl)nn1C,99.6,91.3,105.9,94.1,98.0
CC(C)(C)Nc1nc(Cl)nc(NC2CCCCC2)n1,42.0*[may fluoresce violet],?,73.7,171.3,?
